Screening data as filed in PubChem BioAssay.
TDP1 cell noCPT: qHTS for Inhibitors of human tyrosyl-DNA phosphodiesterase 1 (TDP1): qHTS in cells in absence of CPT. DT40 Tdp1-/- hTDP1 cells, no CPT, ATP luminescence, 48 h. Potency, µM (highest dose often 46.2 µM), actives largely listed as inhibitors. hit rate 15% among 420,000. AID 686978, 2013; also: nearly all actives have a fitted effect of over 55% in size
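Chicken DT40 Tdp1-/- cells stably complemented with human TDP1 were seeded at 400 cells/well with DMSO in place of 20 nM camptothecin. After compound pinning, cells grew at least 48 hr at 37 °C; viability read by CellTiter-Glo luminescence.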
TDP1 cell CPT: DT40-hTDP1 cell growth loss with CPT; AID 686979; hit rate 12% among 420,000; Potency, µM (top dose mostly 46.2 µM), usual class: inhibitors; chicken DT40 Tdp1-/-;hTDP1 cells + 20 nM CPT, ATP luminescence, 48 h; also: nearly all actives have a fitted effect of over 55% in size
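Chicken DT40 Tdp1-/- cells stably complemented with human TDP1 were seeded at 400 cells/well in medium containing 20 nM camptothecin, exposed to pin-transferred compounds, and grown at 37 °C for at least 48 hr. Viability was read as ATP luminescence.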
D3 ag: D3 dopamine receptor (human) agonism; AID 652048; max activation, %; hit rate 0.58% among 410,000; D3R DiscoveRx beta-arrestin cells, luminescence, 90 min; P35462; in the data active = max activation above about 30%
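Agonist-mode cell screen: cells plated at 1500/well and incubated overnight at 37 °C, then exposed to library compounds for 90 min at 37 °C. Detection reagent was added for 30–60 min at room temperature, and luminescence was read.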
IL1B secr inh: inhibitors of inflammasome signaling (IL-1 beta secretion); THP-1 LPS/ATP IL-1B secretion, AlphaLISA, 16 h; stronger effect = lower value; activity change, % at 57.5 µM; hit rate 4.7% among 360,000; in the data active = activity change below about -50%; inconclusive = mostly about -30% to -49%
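THP-1 cells pretreated 1 hr with compounds (up to 57.5 uM final), then stimulated with LPS (250 ng/mL final) plus ATP (1.25 mM final); secreted IL-1B measured by AlphaLISA after 16 hr, decreased signal indicating inhibition.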
ClpP mod: qHTS Assay for Activators of ClpP | AID 651965, 2013 | Potency, µM (series often up to 57.5 µM) | ATP-dependent Clp protease proteolytic subunit (Bacillus subtilis (strain 168)), P80244 | hit rate 1.9% among 340,000 | purified B. subtilis ClpP, FRET peptide cleavage, 20 min; active = well fitted falling curve with a large enough effect; inconclusive = small, poorly fitted or top-dose-only effect; inactive = no such curve, though single readings can be large or run the other way; also: the source files actives as falling curves though it sought activators and does not explain the sign; nearly all actives have a fitted effect of over 65% in size
Target sequence (P80244 whole entry, looked up): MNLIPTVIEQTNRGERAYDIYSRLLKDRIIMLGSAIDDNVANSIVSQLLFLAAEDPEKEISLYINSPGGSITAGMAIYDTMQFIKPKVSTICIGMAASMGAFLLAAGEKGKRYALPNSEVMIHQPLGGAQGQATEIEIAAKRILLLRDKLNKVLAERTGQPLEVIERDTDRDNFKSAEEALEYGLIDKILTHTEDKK
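Buffer: 100 mM Tris/HCl pH8, 100 mM KCl, 0.05% low protease BSA, 2.5% glycerol, 0.01% Tween-20. ClpP 10 microg/mL final; 20 min RT; delta FRET normalized to ADEP and DMSO controls.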
D3 antag: antagonists of human D3 dopamine receptor | max response, negative = inhibition, % | hit rate 2.5% among 360,000 | D3R cells, DiscoveRx beta-arrestin luminescence, antagonist mode; stronger effect = lower value | P35462 | AID 652054; in the data active = max response below about -50%; inconclusive = no clear call, values can overlap the other calls
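Cells expressing the human receptor were seeded at 1500 cells/well, incubated overnight at 37 degrees C in 5% CO2, then exposed to library compounds with dopamine controls for 90 minutes at 37 degrees C before luminescent detection.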
Each line names hits and unclear results; the compound was inactive in the other large screens. This is a sample that favours compounds with a hit; in the whole collection about 21% have one here. Unless noted, calls follow the shape of the dose curve; as a rule, active = well fitted inhibition curve with a large enough effect; inconclusive = small, poorly fitted or top-dose-only effect; inactive = flat fitted curve, though single readings scatter.

Oc1ccccc1-c1nc(/C=C/c2ccc(F)cc2)nn1-c1ccccc1	TDP1 cell noCPT inconclusive, TDP1 cell CPT inconclusive, ClpP mod inconclusive (no result: IL1B secr inh, D3 antag)
CCOc1ccc(-n2nnnc2SCC(=O)NNC(=O)c2ccco2)cc1	TDP1 cell noCPT inconclusive, TDP1 cell CPT 16.4µM (no result: ClpP mod)
CC(=O)c1ccc(NC(=O)CCc2nc3sc4c(c3c(=O)[nH]2)CCCC4)cc1	TDP1 cell noCPT inconclusive, TDP1 cell CPT inconclusive
O=[N+]([O-])c1ccc(F)c(CN2CCN(c3ncc(Cc4ccccc4)cn3)CC2)c1	TDP1 cell noCPT 21µM, TDP1 cell CPT inconclusive
O=C(NCCCN1CCOCC1)c1cc(-c2cccc(Br)c2)nc2ccccc12	TDP1 cell noCPT inconclusive, TDP1 cell CPT inconclusive, IL1B secr inh -64
CNc1ccc(/C=C2\C=Cc3ccccc32)cc1	TDP1 cell CPT inconclusive (no result: D3 ag, IL1B secr inh, D3 antag)
CCc1cnc2c(c1SCC(=O)NCc1ccc(F)cc1)c(=O)n(C)c(=O)n2C	TDP1 cell noCPT inconclusive, TDP1 cell CPT inconclusive (no result: IL1B secr inh, D3 antag)
CCn1c(=O)c2c(nc3n2CCN3c2ccccc2)n(C)c1=O	TDP1 cell noCPT inconclusive, TDP1 cell CPT inconclusive
COc1ccc(CCNC(=S)Nc2cccc(C)c2)cc1	TDP1 cell noCPT 16µM, TDP1 cell CPT inconclusive
Cc1cc(F)ccc1S(=O)(=O)Nc1ccc2c(c1)CCCN2C(=O)c1cccs1	TDP1 cell noCPT 23µM, TDP1 cell CPT 21µM (no result: IL1B secr inh, D3 antag)
CC(=O)N1CCc2cc(Br)cc(S(=O)(=O)CCC(=O)NCc3ccc(F)cc3)c21	TDP1 cell noCPT inconclusive (no result: IL1B secr inh, D3 antag)
CC[C@H](C)[C@H](NC(=O)OCC1c2ccccc2-c2ccccc21)C(=O)O	none (no result: D3 ag, IL1B secr inh, ClpP mod, D3 antag)
CC(=O)Nc1ccc(-c2nnn(CC(=O)Nc3ccc4c(c3)OCO4)n2)cc1Cl	none (no result: ClpP mod)
Cc1ccc(SCCC(=O)N2CCN(S(=O)(=O)c3ccccc3)CC2)cc1	TDP1 cell noCPT inconclusive, TDP1 cell CPT inconclusive
CC(C)CC(=O)Nc1ccc2c(c1)nc(CCN1CCCCC1)n2C	none
CC(=O)N1CCN(C(C)=O)C1c1ccccc1	none
COc1ccc(C(C)=O)cc1CN1C(=O)C(C)ON=C1c1cccc(C(F)(F)F)c1 (configuration not stated)	TDP1 cell noCPT 16µM, TDP1 cell CPT inconclusive
COc1ccc(C(=O)N2CCN(CCNC(=O)C(=O)Nc3ccc(F)cc3)CC2)cc1OC	TDP1 cell noCPT inconclusive (no result: ClpP mod)
C=CCn1c(-c2cccnc2Cl)nc2cc(Cl)c(Cl)cc21	TDP1 cell noCPT inconclusive, TDP1 cell CPT 18.4µM, ClpP mod inconclusive
CC(=O)N1c2ccc(S(=O)(=O)N(C)CC(=O)NC3CCCC3)cc2CC1C (configuration not stated)	TDP1 cell CPT inconclusive
CC(=O)c1ccc2c(c1)Nc1ccccc1S2	TDP1 cell noCPT inconclusive, ClpP mod 32µM
c1ccc(COc2ccc(-c3cc4nc(NCCCn5ccnc5)ccn4n3)cc2)cc1	TDP1 cell noCPT 16µM, TDP1 cell CPT 23µM
CC1(c2nnc(-c3ccccc3)o2)CC(c2ccc(Cl)cc2)=NO1 (configuration not stated)	D3 ag 43.4
Cc1ccccc1C(=O)NC(=S)Nc1ccc(S(=O)(=O)N(C)c2ccccc2)cc1	TDP1 cell noCPT 23µM, TDP1 cell CPT 23µM
C=C[C@H](CC(C)C)N(Cc1ccccc1)S(=O)(=O)N(Cc1ccccc1)[C@H](C=C)CC(C)C	TDP1 cell noCPT inconclusive, TDP1 cell CPT inconclusive (no result: D3 ag, IL1B secr inh, D3 antag)
O=C1N[C@H]2CC=C[C@H]2Nc2ccccc21	TDP1 cell noCPT 16µM, TDP1 cell CPT 13µM
C#Cc1ccc(NC(=O)C2(C)CCN2C(=O)CC(c2ccccc2)c2ccccc2)cc1 (configuration not stated)	TDP1 cell noCPT inconclusive, TDP1 cell CPT 16µM
Cc1ccc2[nH]cc(S(=O)(=O)c3ccc(C)c(C)c3)c(=O)c2c1	TDP1 cell noCPT inconclusive, TDP1 cell CPT inconclusive
CN1C(=O)CC(=O)N(C)c2cc(S(=O)(=O)N(C)Cc3ccccc3)ccc21	none
CCN(Cc1ccccc1)C(=O)Cn1c(=O)n(-c2ccccc2)c(=O)c2c1c1cc(C)ccc1n2C	TDP1 cell noCPT 3.66µM, TDP1 cell CPT 9.2µM (no result: IL1B secr inh, D3 antag)
